Measurements from PubChem BioAssay AID588445 (Southern Research Specialized Biocontainment Screening …, 2011).
Records with an inconclusive call do not appear. Calls of active or inactive are those of the source. How the calls were made is not given here.

Test: Vero cell viability loss – purified and synthesized compounds, set 6, cytotoxicity control for M. tuberculosis inhibitor project, dose response (AID 588445)
Settings: cytotoxicity counter-screen; series mostly up to 100 µM

Row | Compound | outcome
1 | CC1CC(C)CN(C(=O)C2CCC(CNc3c(N4CCCCC4)c(=O)c3=O)CC2)C1 (stereo unspecified) | inactive
2 | COc1ccc(N2CCN(C(=O)c3ccc(CNc4c(N5CCOCC5)c(=O)c4=O)cc3)CC2)cc1 | inactive
3 | COC(=O)CSc1ncnc2c1cnn2-c1ccc(C)cc1C | inactive
4 | CC(C)OC(=O)CSc1ncnc2c1cnn2-c1ccccc1 | inactive
5 | CCOC(=O)CSc1ncnc2c1cnn2-c1ccccc1 | inactive
6 | CCOC(=O)CSc1ncnc2c1cnn2-c1ccc(C)cc1C | inactive
